From PubChem BioAssay (EPA / NIEHS)
Active and inactive are the calls of the source. The calls were made as follows: active = hit-call score of the fitted dose curve at least 0.9, where 1 is the maximum; inactive = score below 0.9.

What was measured:
[1] = ATG_CMV_CIS: Attagene CIS-FACTORIAL HepG2 Assay for human CMV (Internal Marker) (AID 2282928); conditions: HepG2 CMV promoter reporter, transcription factor profiling; actives raise or lower the signal;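 also: endpoint acts as a background internal control marker rather than a target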
Outline: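 Bidirectional fits against DMSO are applied to reporter mRNA, read by RT-PCR with capillary electrophoresis, from HepG2 cells exposed 24 h. The endpoint serves as an internal CMV background marker within the cis-factorial reporter panel.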

[2] = ATG_DR4_LXR_CIS: Attagene CIS-FACTORIAL HepG2 Assay for human Liver X Receptor (LXR), DR4 submotif (AID 2282929); conditions: HepG2 Attagene DR4 cis-reporter, mRNA transcription; actives raise or lower the signal
Outline: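 After transient transfection with multiplexed cis-promoter reporter units, HepG2 cells received test chemicals for 24 h. Reporter mRNA induction, detected by fluorescence after RT-PCR and capillary electrophoresis, was scored relative to DMSO.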

[3] = molecular target: Aryl hydrocarbon receptor (Homo sapiens) (UniProt P35869); assay: ATG_Ahr_CIS: Attagene CIS-FACTORIAL HepG2 Assay for human Aryl Hydrocarbon Receptor (Ahr) (AID 2282930); conditions: HepG2 AhR cis-factorial reporter transcription; actives raise or lower the signal
Outline: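 HepG2 cells transiently transfected with cis-element-driven multiplexed reporter transcription units; endogenous transcription factor activity measured as reporter mRNA 24 h after dosing. RT-PCR, 6-FAM labelling, HpaI digestion, capillary electrophoresis; bidirectional fitting versus DMSO baseline.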

[4] = ATG_AP_1_CIS: Attagene CIS-FACTORIAL HepG2 Assay for human Activator Protein 1 (AP-1) (AID 2282931); conditions: HepG2 Attagene cis-factorial AP-1 reporter mRNA; actives raise or lower the signal
Outline: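 After 24 h incubation with test chemical, RNA from transfected HepG2 cells was reverse-transcribed, amplified, fluorescently labelled and digested before capillary electrophoresis. Reporters were driven by cis-regulatory promoters; activity fitted bidirectionally versus DMSO.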

[5] = ATG_AP_2_CIS: Attagene CIS-FACTORIAL HepG2 Assay for human Activator Protein 2 (AP-2) (AID 2282932); conditions: HepG2 AP-2 cis-reporter, Attagene transcription factor profiling; actives raise or lower the signal
Outline: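 Cells (HepG2) transfected with promoter-driven reporter constructs, treated 24 h. Total RNA reverse-transcribed, reporter cDNA PCR-amplified, FAM-labelled by primer extension, digested, resolved by capillary electrophoresis. Activity fitted both directions versus DMSO.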

[6] = ATG_BRE_CIS: Attagene CIS-FACTORIAL HepG2 Assay for human Bone Morphogenetic Protein (BMP) Response Element (BRE) (AID 2282933); conditions: HepG2 BMP response element reporter, Attagene transcription factor profiling; actives raise or lower the signal
Outline: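 After a 24 h chemical treatment, transiently transfected HepG2 cells were lysed for RNA; reporter transcripts were quantified by fluorescent RT-PCR and capillary electrophoresis, normalised to DMSO.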

[7] = molecular target: Retinoic acid receptor alpha (Homo sapiens) (UniProt P10276); assay: ATG_DR5_RAR_CIS: Attagene CIS-FACTORIAL HepG2 Assay for human Retinoic Acid Receptor Alpha (RARE), DR5 submotif (AID 2282934); conditions: HepG2 Attagene cis-factorial RARE DR5 reporter, mRNA; actives raise or lower the signal;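 as to AC50: reporter responds to endogenous RAR alpha beta and gamma in HepG2 not RARA alone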
Outline: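 HepG2 cells transiently transfected with multiplexed reporter units under cis (DR5 RARE) promoters, so endogenous transcription factor activity is measured. After 24 h compound exposure, reporter mRNA is quantified by RT-PCR with fluorescent labelling and capillary electrophoresis; bidirectional fitting versus DMSO.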

[8] = molecular target: Transcription factor E2F1 (Homo sapiens) (UniProt Q01094); assay: ATG_E2F_CIS: Attagene CIS-FACTORIAL HepG2 Assay for human E2F Transcription Factor 1 (AID 2282935); conditions: HepG2 Attagene cis-reporter, E2F reporter RNA transcripts; actives raise or lower the signal
Outline: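 First, HepG2 cells were transfected with reporter transcription units. Next, they were dosed for 24 h. Then RNA was isolated, converted to cDNA, PCR-amplified, FAM-labeled, HpaI-digested and analyzed by capillary electrophoresis.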

[9] = ATG_E_Box_CIS: Attagene CIS-FACTORIAL HepG2 Assay for human Enhancer Box (E-box) (AID 2282936); conditions: HepG2 E-box cis-reporter transcription, actives raise or lower the signal
Outline: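 Endogenous transcription factor activity was sensed in human HepG2 liver cells through transfected cis-promoter reporter units. After 24 h of dosing, total RNA was reverse-transcribed and reporter cDNA resolved by capillary electrophoresis.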

[10] = ATG_M_61_CIS: Attagene CIS-FACTORIAL HepG2 Assay for M61 Transcription Factor (Internal Marker) (AID 2282937); conditions: HepG2 Attagene CIS-FACTORIAL M61 internal marker reporter; actives raise or lower the signal
Outline: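 Using transiently transfected HepG2 liver cells, reporter transcript levels were assessed 24 h post-dosing by RT-PCR and capillary electrophoresis. Changes in either direction were fitted relative to DMSO controls.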

[11] = ATG_Ets_CIS: Attagene CIS-FACTORIAL HepG2 Assay for human Erythroblast Transformation Specific (ETS) (AID 2282941); conditions: HepG2 ETS cis-reporter transcription, actives raise or lower the signal
Outline: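 Endogenous transcription factor activity read as reporter mRNA via RT-PCR and capillary electrophoresis, with gain or loss fitted bidirectionally against DMSO. Human HepG2 liver cells, transiently transfected CIS reporter constructs, 24 h exposure.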

[12] = ATG_FoxO_CIS: Attagene CIS-FACTORIAL HepG2 Assay for human Forkhead box O (FoxO) (AID 2282943); conditions: HepG2 Attagene cis-reporter, FoxO element, mRNA; actives raise or lower the signal
Outline: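 HepG2 cells transiently transfected with cis-promoter-driven multiple reporter transcription units; 24 h after chemical dosing, reporter mRNA quantified by RT-PCR, fluorescent primer extension, HpaI digestion and capillary electrophoresis. Bidirectional fitting versus DMSO baseline.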

[13] = ATG_GATA_CIS: Attagene CIS-FACTORIAL HepG2 Assay for human GATA Binding Protein (AID 2282944); conditions: HepG2 GATA cis-element reporter, Attagene multiplex mRNA; actives raise or lower the signal
Outline: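 Measures endogenous transcription factor-driven reporter mRNA in HepG2 cells transiently carrying cis-regulated constructs. 24 h dosing; RNA via oligo(dT) reverse transcription, PCR, HpaI digestion, capillary electrophoresis; fitted relative to DMSO.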

[14] = ATG_GLI_CIS: Attagene CIS-FACTORIAL HepG2 Assay for human Zinc Finger Protein GLI1 (AID 2282945); conditions: HepG2, Attagene cis-factorial reporter mRNA, GLI element; actives raise or lower the signal
Outline: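 HepG2 cells transiently transfected with cis-promoter multiplexed reporter units report endogenous transcription factor activity. After 24 h chemical exposure, reporter mRNA was quantified by RT-PCR, 6-FAM labelling, HpaI digestion and capillary electrophoresis, with bidirectional fitting against DMSO.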

[15] = molecular target: Bile acid receptor (Homo sapiens) (UniProt Q96RI1); assay: ATG_IR1_CIS: Attagene CIS-FACTORIAL HepG2 Assay for human Nuclear Receptor Subfamily 1 Group H Member 4 (NR1H4), IR1 submotif (AID 2282946); conditions: IR1 reporter transcription, actives raise or lower the signal
Outline: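 Readout: reporter transcript levels by RT-PCR with fluorescent capillary electrophoresis, from HepG2 cells transiently transfected with multiplexed cis-regulated reporters and dosed 24 h. Gain- or loss-of-signal fitted versus DMSO negative control.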

[16] = ATG_M_19_CIS: Attagene CIS-FACTORIAL HepG2 Assay for M19 Transcription Factor (Internal Marker) (AID 2282939); conditions: HepG2 Attagene CIS-FACTORIAL M19 internal marker reporter; actives raise or lower the signal
Outline: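 In this multiplexed cell assay, transiently transfected HepG2 reporter units report endogenous transcription-factor activity; after 24 hours of treatment, labelled reporter cDNA fragments are quantified by capillary electrophoresis and fitted bidirectionally against DMSO.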

[17] = ATG_ERE_CIS: Attagene CIS-FACTORIAL HepG2 Assay for Estrogen Response Element (ERE) (AID 2282940); conditions: HepG2 ERE cis-reporter, Attagene RNA transcript; actives raise or lower the signal
Outline: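 Measuring endogenous transcription factor output, the assay doses transfected HepG2 cells for 24 hours and quantifies reporter transcripts by fluorescent RT-PCR and capillary electrophoresis, with DMSO as baseline.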

[18] = molecular target: Hepatocyte nuclear factor 3-beta (Homo sapiens) (UniProt Q9Y261); assay: ATG_FoxA2_CIS: Attagene CIS-FACTORIAL HepG2 Assay for human Forkhead box A2 (FOXA2) (AID 2282942); conditions: HepG2 cis-reporter transcription factor activity, 24 h; actives raise or lower the signal
Outline: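 Fluorescence signal of reporter cDNA fragments, separated by capillary electrophoresis, reflects endogenous transcription factor activity in transfected HepG2 after 24 h. Both increases and decreases fitted against DMSO.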

[19] = ATG_GRE_CIS: Attagene CIS-FACTORIAL HepG2 Assay for human Glucocorticoid Response Elements (GRE) (AID 2282947); conditions: HepG2 GRE cis-reporter, Attagene multiplex mRNA; actives raise or lower the signal
Outline: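 Cells (HepG2) bearing transfected cis-promoter reporter transcription units were treated with chemical for 24 hours. Reporter mRNA was measured via RT-PCR with capillary electrophoresis, and activity was fitted in both directions relative to DMSO.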

[20] = ATG_EGR_CIS: Attagene CIS-FACTORIAL HepG2 Assay for human Early Growth Response 1 (EGR1) (AID 2282938); conditions: HepG2 Attagene CIS-FACTORIAL EGR reporter mRNA; actives raise or lower the signal
Outline: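 Fluorescent capillary-electrophoresis signal of reporter cDNA fragments serves as read-out. HepG2 cells bear transiently transfected cis-promoter reporter units and are exposed 24 h; gain- or loss-of-signal is fitted against DMSO.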

Measured: AC50

Hepatocyte nuclear factor 3-beta (Homo sapiens), sequence (Q9Y261 whole entry, looked up, the tested form may be a part): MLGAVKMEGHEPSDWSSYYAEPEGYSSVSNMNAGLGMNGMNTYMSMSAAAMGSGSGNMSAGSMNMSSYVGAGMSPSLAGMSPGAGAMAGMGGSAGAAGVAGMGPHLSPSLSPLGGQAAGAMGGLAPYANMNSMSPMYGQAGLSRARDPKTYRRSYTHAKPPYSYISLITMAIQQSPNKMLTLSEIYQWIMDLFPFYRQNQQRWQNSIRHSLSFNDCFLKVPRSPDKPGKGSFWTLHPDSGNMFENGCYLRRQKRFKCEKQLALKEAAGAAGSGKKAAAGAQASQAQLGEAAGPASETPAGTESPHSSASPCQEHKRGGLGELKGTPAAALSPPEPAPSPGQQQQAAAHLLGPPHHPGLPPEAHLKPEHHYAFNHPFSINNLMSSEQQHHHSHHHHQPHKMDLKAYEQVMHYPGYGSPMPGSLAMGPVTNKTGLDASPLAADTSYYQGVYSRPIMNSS
Bile acid receptor (Homo sapiens), sequence (Q96RI1 whole entry, looked up): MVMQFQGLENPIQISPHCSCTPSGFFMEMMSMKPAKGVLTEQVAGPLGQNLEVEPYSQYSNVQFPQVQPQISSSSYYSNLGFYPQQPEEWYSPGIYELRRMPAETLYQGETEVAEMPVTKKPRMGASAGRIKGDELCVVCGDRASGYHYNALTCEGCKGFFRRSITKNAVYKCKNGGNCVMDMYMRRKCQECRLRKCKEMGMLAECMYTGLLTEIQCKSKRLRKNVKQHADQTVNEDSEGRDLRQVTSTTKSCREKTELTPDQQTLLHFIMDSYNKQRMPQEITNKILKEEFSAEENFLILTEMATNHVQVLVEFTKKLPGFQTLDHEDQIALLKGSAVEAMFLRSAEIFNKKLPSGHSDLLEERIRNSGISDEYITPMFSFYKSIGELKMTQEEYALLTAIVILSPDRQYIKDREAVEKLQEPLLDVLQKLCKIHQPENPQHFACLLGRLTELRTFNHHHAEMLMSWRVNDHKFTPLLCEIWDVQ
Aryl hydrocarbon receptor (Homo sapiens), sequence (P35869 whole entry, looked up): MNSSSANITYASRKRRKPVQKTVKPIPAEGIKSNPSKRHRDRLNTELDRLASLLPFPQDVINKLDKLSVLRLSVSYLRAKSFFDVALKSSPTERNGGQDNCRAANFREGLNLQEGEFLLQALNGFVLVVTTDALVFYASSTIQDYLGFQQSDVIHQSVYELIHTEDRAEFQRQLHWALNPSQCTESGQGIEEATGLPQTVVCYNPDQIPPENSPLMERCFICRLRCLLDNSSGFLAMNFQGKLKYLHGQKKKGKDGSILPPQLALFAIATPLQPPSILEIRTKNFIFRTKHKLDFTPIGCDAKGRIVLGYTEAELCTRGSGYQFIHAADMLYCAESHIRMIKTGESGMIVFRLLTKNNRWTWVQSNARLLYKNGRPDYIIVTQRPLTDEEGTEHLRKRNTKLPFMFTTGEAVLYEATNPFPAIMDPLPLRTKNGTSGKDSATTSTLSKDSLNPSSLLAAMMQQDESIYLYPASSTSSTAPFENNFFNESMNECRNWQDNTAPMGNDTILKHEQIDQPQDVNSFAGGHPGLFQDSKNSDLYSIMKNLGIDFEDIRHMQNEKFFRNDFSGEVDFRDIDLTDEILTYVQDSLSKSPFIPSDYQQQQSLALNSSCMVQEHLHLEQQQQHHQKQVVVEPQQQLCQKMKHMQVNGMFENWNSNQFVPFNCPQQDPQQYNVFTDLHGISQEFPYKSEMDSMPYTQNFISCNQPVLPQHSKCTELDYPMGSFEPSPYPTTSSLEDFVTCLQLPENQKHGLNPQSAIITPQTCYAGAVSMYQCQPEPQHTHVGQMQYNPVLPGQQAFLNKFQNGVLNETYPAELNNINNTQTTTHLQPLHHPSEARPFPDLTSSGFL
Retinoic acid receptor alpha (Homo sapiens), sequence (P10276 whole entry, looked up): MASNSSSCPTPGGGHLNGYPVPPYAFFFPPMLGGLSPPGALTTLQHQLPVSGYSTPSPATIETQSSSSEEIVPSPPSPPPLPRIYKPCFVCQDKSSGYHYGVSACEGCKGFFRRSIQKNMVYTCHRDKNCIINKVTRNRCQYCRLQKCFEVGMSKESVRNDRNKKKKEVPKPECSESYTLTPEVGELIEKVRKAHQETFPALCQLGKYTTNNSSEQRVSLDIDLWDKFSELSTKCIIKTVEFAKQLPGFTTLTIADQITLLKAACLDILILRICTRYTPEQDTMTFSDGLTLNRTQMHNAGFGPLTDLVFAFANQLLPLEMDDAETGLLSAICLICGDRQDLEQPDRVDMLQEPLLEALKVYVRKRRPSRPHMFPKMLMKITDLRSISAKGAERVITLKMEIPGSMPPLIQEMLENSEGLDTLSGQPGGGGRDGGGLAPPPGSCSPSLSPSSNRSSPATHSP
Transcription factor E2F1 (Homo sapiens), sequence (Q01094 whole entry, looked up): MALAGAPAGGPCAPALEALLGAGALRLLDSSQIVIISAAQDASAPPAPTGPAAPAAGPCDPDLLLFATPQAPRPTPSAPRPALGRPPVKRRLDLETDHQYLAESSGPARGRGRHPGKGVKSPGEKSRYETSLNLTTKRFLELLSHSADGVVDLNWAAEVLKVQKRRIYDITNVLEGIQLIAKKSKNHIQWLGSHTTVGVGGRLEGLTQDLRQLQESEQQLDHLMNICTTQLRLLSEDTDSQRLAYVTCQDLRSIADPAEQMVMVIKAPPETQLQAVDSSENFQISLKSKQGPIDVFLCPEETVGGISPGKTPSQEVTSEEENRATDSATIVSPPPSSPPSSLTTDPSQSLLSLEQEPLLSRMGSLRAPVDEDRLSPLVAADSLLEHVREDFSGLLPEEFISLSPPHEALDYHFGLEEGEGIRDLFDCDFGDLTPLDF

NNCCO
active: [3] 25.7 µM
inactive: [1] | [2] | [4] | [5] | [6] | [7] | [8] | [9] | [10] | [11] | [12] | [13] | [14] | [15]

O=S1OC[C@@H]2[C@H](CO1)[C@]1(Cl)C(Cl)=C(Cl)[C@@]2(Cl)C1(Cl)Cl (stereo partly drawn)
inactive: [3] | [5] | [6] | [7] | [8] | [9] | [10] | [16] | [11] | [18] | [12] | [13] | [14] | [15] | [19]
active: [1] 100 µM | [2] 27.1 µM | [4] 100 µM | [17] 2.77 µM

Cc1cccc(C)c1NC(=O)CN1CCCC1=O
inactive: [1] | [2] | [3] | [4] | [5] | [6] | [7] | [8] | [9] | [10] | [20] | [11] | [18] | [13] | [14] | [15] | [19]

Oc1cc(Cl)c(Cl)cc1Cl
active: [1] 27.2 µM | [4] 25.9 µM | [6] 26.8 µM | [20] 66.6 µM
inactive: [2] | [3] | [5] | [8] | [9] | [10] | [16] | [11] | [18] | [12] | [13] | [14]

COC(F)(C(F)(F)C(F)(F)F)C(F)(C(F)(F)F)C(F)(F)F (stereo not drawn)
inactive: [1] | [2] | [3] | [4] | [5] | [6] | [7] | [8] | [9] | [10] | [16] | [17] | [11] | [18] | [12] | [13] | [14] | [15] | [19]

N#CCCC(Br)(C#N)CBr (stereo not drawn)
inactive: [4] | [6] | [8] | [10] | [17] | [11] | [18] | [12] | [13] | [19]
active: [1] 62.1 µM | [3] 33.4 µM | [5] 49.9 µM | [7] 55.3 µM | [9] 62.4 µM | [20] 45.3 µM | [14] 53.6 µM | [15] 53.9 µM

CCOP(=S)(OCC)OP(=S)(OCC)OCC
inactive: [1] | [3] | [4] | [5] | [6] | [7] | [8] | [9] | [10] | [20] | [16] | [11] | [18] | [13] | [14] | [15]

CCOP(=S)(OCC)Oc1ccc(Cl)cc1Cl
active: [1] 63 µM | [17] 10.1 µM
inactive: [3] | [4] | [5] | [6] | [7] | [8] | [9] | [10] | [20] | [16] | [11] | [18] | [12] | [13] | [14] | [19]
